Laboratory results published in PubChem BioAssay.
The source made the active and inactive calls.

Key:
[1] = system: XIP peptide (Xip251-270) binding; assay: XIP fragment 251-270 binding compounds – biochemical, small-molecule microarray, fluorescence 635/667 nm, 0.1 µg/mL protein, primary screen (AID 1182); conditions: fluorescent protein binding, 635 nm, higher = more signal, called active from +8 up or from −8 down
XIP peptide (Xip251-270) = assay: compounds binding XIP fragment 251-270 – biochemical, small-molecule microarray, fluorescence 635/667 nm, 0.5 µg/mL protein, primary screen (AID 1183); conditions: fluorescence 635 nm, higher = more signal
[2] = blood-stage malaria parasite viability loss – strain 3D7, DAPI fluorescence, 100 nL, primary screen (AID 1184);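 further: parasites grown inside human red blood cells in medium with human serum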; conditions: P. falciparum 3D7 growth, 3 d, higher = more signal
[3] = molecular target: Homeobox protein Hox-A13 (Mus musculus) (UniProt Q62424); assay: disruptors of Hoxa13 oligonucleotide interaction – biochemical, fluorescence polarization, labeled oligonucleotide, primary screen (AID 1185); conditions: Hoxa13:DNA binding, 15 min, higher = more signal, called active from +8 up or from −8 down
Sequence of Homeobox protein Hox-A13 (Mus musculus) (Q62424 whole entry, looked up): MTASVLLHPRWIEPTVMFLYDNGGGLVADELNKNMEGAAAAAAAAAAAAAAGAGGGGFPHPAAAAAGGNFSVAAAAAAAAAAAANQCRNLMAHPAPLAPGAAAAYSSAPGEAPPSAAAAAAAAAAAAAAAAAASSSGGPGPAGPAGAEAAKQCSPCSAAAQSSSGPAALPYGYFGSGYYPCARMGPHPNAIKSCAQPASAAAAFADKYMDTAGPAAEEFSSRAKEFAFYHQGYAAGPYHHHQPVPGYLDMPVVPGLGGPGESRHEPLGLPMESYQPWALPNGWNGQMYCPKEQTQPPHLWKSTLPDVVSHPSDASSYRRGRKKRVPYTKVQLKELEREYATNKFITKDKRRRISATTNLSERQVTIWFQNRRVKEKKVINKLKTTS

| SMILES | composite z-score [1] | composite z-score (XIP peptide (Xip251-270)) | z-score [2] | z-score [3] |
| --- | --- | --- | --- | --- |
| C=COC[C@@H]1CN2[C@@H](CC[C@@H](C)[C@@H]2c2ccc(Br)cc2)C(=O)O1 | -0.0657 (inactive) | 0.103 | -0.977 | -2.54 (inactive) |
| CCOC(=O)[C@H](CC(C)C)NC(=O)CCC1CC(OC(=O)NCc2cccc3ccccc23)CC2(CCCC(COC(=O)NCCOC)O2)O1 (stereo partly specified) | -0.182 (inactive) | 0.446 | -1.88 | -3.68 (inactive) |
| CCN1C(=O)[C@@H]2[C@H]3C(=CC[C@@H]2C1=O)C1(OCCCO1)[C@H]1O[C@H]1[C@H]3O | 0.645 (inactive) | 0.689 | -1.63 | -10.9 (active) |
| CCCCC#C[C@@H]1C=C[C@H](OC(C)=O)[C@@H](COC(C)=O)O1 | 1.45 (inactive) | 0.641 | 0.247 | -4.35 (inactive) |
| CC(C)=CCCC(C)=CCON=C1C[C@@H](O)[C@@H](O)[C@@H]2[C@@H]3C(=O)N(Cc4ccccc4)C(=O)[C@@H]3CC[C@H]12 | -0.0515 (inactive) | 0.419 | -0.869 | -4.91 (inactive) |
| COc1ccc(O[C@H]2C=C[C@@H](c3ccccc3)O[C@@H]2CON=C(C)C)cc1 | 0.862 (inactive) | 0.267 | 0.894 | 2.39 (inactive) |
| CC(CCN1CCCc2nc(C)c(C)cc21)=NOC(C)CN1CCCCc2nc(C)c(C)cc21 (stereo unspecified) | -0.053 (inactive) | 0.725 | -0.153 | -6.78 (inactive) |
| C#CCCCON=C1C[C@@H](O)[C@@H](O)[C@@H]2[C@@H]3C(=O)N(C(C)(C)C)C(=O)[C@@H]3CC[C@H]12 | -0.217 (inactive) | -0.385 | -0.381 | 0.436 (inactive) |
| CC(=O)OC[C@H]1O[C@H](CCON=C2[C@H]3CCn4c(=O)n(-c5ccccc5)c(=O)n4[C@H]3[C@H](O)[C@@H]3O[C@H]23)C=C[C@@H]1OC(C)=O | 0.149 (inactive) | -0.325 | -0.374 | -1.83 (inactive) |
| CON=C(C)CCC(=O)OC[C@H]1O[C@H](c2ccccc2)C=C[C@@H]1Oc1ccc(OC)cc1 | 0.103 (inactive) | 0.19 | -0.442 | -4.5 (inactive) |
| COc1ccc(O[C@@H]2[C@H](O)CO[C@@H]2C=Cc2ccccc2)cc1 | 0.196 (inactive) | 0.592 | -0.971 | -0.162 (inactive) |
| O=C1C[C@@H](O)[C@@H](O)[C@@H]2[C@@H]3C(=O)N(Cc4ccc5c(c4)OCO5)C(=O)[C@@H]3CC[C@H]12 | 0.245 (inactive) | 0.0056 | 1.57 | -0.523 (inactive) |
| CCOC(=O)[C@H](Cc1ccccc1)NC(=O)CCC1CC(OC(=O)NCc2cccc3ccccc23)CC2(CCCC(COC(=O)NCc3cccc(C(F)(F)F)c3)O2)O1 (stereo partly specified) | 0.418 (inactive) | 0.335 | -1.39 | -4.31 (inactive) |
| O=C1[C@H]2[C@H]3[C@H](O)[C@H](O)CC(=NO[C@@H]4O[C@H](CO)[C@@H](O)[C@H](O)[C@H]4O)[C@H]3CC[C@H]2C(=O)N1c1cccc(Oc2ccccc2)c1 | -0.373 (inactive) | 0.538 | -0.418 | -1.68 (inactive) |
| COc1ccc(O[C@H]2C=C[C@@H](c3ccccc3)O[C@@H]2CON=C(C)CCN2CCc3nc(-c4ccccc4)c(-c4ccccc4)cc3C2)cc1 | 0.276 (inactive) | 0.445 | -0.553 | -1.81 (inactive) |
| CC(CCC(=O)OC[C@H]1O[C@H](C#Cc2ccccc2)C=C[C@@H]1Oc1ccc(C)cc1)=NO[C@H](C)c1cn([C@H](CO)Cc2ccccc2)nn1 | 0.157 (inactive) | 0.662 | -0.563 | -2.88 (inactive) |
| COC(=O)[C@H]1O[C@@H](c2c(OC)c(OC)c(C)c(OC)c2OC)[C@H](C)[C@@H](O)[C@H]1C | 0.498 (inactive) | 0.486 | 0.0136 | 0.6 (inactive) |
| Cn1c(=O)n2n(c1=O)[C@H]1[C@H](O)[C@@H]3O[C@@H]3C(=O)[C@H]1CC2 | 0.151 (inactive) | 0.186 | 0.551 | 0.336 (inactive) |
| CCC1=NOC(CCC2CC(OC(=O)NCc3cccc4c3OCO4)CC3(CCCC(COC(=O)NCCc4ccccc4OC)O3)O2)C1 (stereo unspecified) | 1.87 (inactive) | 0.357 | -0.95 | -6.1 (inactive) |
| CC(CCN1CCc2nc(-c3ccccc3)c(-c3ccccc3)cc2C1)=NOC[C@@H](O)COCc1ccco1 | 1.58 (inactive) | 0.54 | 0.329 | -5.11 (inactive) |
| COc1cccc([C@H]2Oc3ccc(OC)cc3C(=NOC[C@@H](O)COCc3ccco3)[C@@H]2O)c1 | 0.252 (inactive) | -1.5 | 0.563 | -5.25 (inactive) |
| CON=C1[C@H]2CCn3c(=O)n(-c4ccccc4)c(=O)n3[C@H]2[C@H](O)[C@@H]2O[C@H]12 | -0.0682 (inactive) | 0.491 | -0.573 | -0.465 (inactive) |

| SMILES | composite z-score [1] | composite z-score (XIP peptide (Xip251-270)) | z-score [2] | z-score [3] |
| --- | --- | --- | --- | --- |
| CCO[C@H](c1cc(OC)cc([N+](=O)[O-])c1OC)[C@H](C)C=CCC(=O)OC | -0.128 (inactive) | 0.325 | -0.0866 | -0.64 (inactive) |
| O=C(NN=C1C[C@@H](O)[C@@H](O)[C@@H]2[C@@H]3C(=O)N(C[C@@H]4CCCO4)C(=O)[C@@H]3CC[C@H]12)OCc1ccccc1 | -0.526 (inactive) | -0.314 | 0.0837 | 0.901 (inactive) |
| CC(CCN1CCCc2nc(C)c(C)cc21)=NO[C@@H](C)c1cc(-c2c(C)cc(C)cc2C)no1 | 0.268 (inactive) | 0.567 | -1.36 | -3.46 (inactive) |
| O=C1[C@H]2[C@H]3[C@H](O)[C@H](O)CC(=NOC[C@@H](O)COCc4ccco4)[C@H]3CC[C@H]2C(=O)N1C[C@@H]1CCCO1 | -0.149 (inactive) | 0.605 | 0.523 | -0.514 (inactive) |
| COC(=O)[C@@H]1CC[C@H](C)[C@@H](c2ccc(C)cc2)N1C(=O)c1ccc(C=NO[C@@H]2O[C@H](COC(C)=O)[C@@H](OC(C)=O)[C@H](OC(C)=O)[C@H]2OC(C)=O)cc1 | -0.279 (inactive) | 0.649 | -1.4 | 0.102 (inactive) |
| COc1cccc([C@@H]2Oc3ccc(OC)cc3C(=O)[C@H]2O)c1 | 0.565 (inactive) | 0.65 | -1.09 | -0.169 (inactive) |
| C[C@@H](c1ccccc1)N1C(=O)[C@H]2[C@H]3[C@H](O)[C@H](O)CC(=NOCc4ccccc4)[C@H]3CC[C@H]2C1=O | -0.0218 (inactive) | 0.548 | 0.754 | 0.0197 (inactive) |
| C=CC[C@@H]1C=C[C@H](ON=C(C)CCC(=O)OC[C@H]2O[C@H](C#Cc3ccccc3)C=C[C@@H]2Oc2ccc(C)cc2)[C@@H](CO)O1 | 1.18 (inactive) | 0.437 | 0.37 | -4.14 (inactive) |
| CC[C@@H](c1ccccc1)n1c(=O)n2n(c1=O)[C@H]1[C@H](O)[C@@H]3O[C@@H]3C(=NOC[C@@H](O)COCc3ccco3)[C@H]1CC2 | -0.0593 (inactive) | -0.268 | -0.949 | -3.57 (inactive) |
| O=C(NN=C1C[C@@H](O)[C@@H](O)[C@@H]2[C@@H]3C(=O)N(Cc4ccccc4)C(=O)[C@@H]3CC[C@@H]12)OCc1ccccc1 | -0.0255 (inactive) | -0.36 | 0.915 | 0.236 (inactive) |
| CCCNC(=O)OC[C@H]1O[C@H](CCON=Cc2ccc(C(=O)N3[C@H](c4ccc(C)cc4)[C@@H](C)CC[C@H]3C(=O)OC)cc2)C=C[C@@H]1Oc1ccc(OC)cc1 | 0.236 (inactive) | 0.257 | -2.3 | -2.32 (inactive) |
| CO[C@@H]1COC(=O)[C@@H](C)COC(=O)[C@@H](C)NC(=O)CC=C[C@@H]1C | 0.0875 (inactive) | 0.304 | -1.52 | -0.701 (inactive) |
| CCOC(=O)CCN1C(=O)[C@H]2[C@H]3[C@H](O)[C@H](O)CC(=NOCC(C)C)[C@H]3CC[C@H]2C1=O | 0.289 (inactive) | 0.158 | 1.2 | 0.737 (inactive) |
| C=CC[C@@H]1C=C[C@H](ON=C2[C@H]3CCn4c(=O)n(-c5ccccc5)c(=O)n4[C@H]3[C@H](O)[C@@H]3O[C@H]23)[C@@H](CO)O1 | 0.372 (inactive) | 0.287 | -0.605 | -2.05 (inactive) |
| Cc1cc2c(nc1C)CCCCN2CC(C)ON=C1[C@H]2CCn3c(=O)n(-c4ccccc4)c(=O)n3[C@H]2[C@H](O)[C@@H]2O[C@H]12 (stereo partly specified) | -0.239 (inactive) | 0.7 | -1.94 | -4.23 (inactive) |
| CO[C@H]1COC(=O)CCC[C@@H](C)[C@H](OC)COC(=O)[C@@H](C)NC(=O)CC=C[C@@H]1C | -0.157 (inactive) | -0.0673 | -1.29 | -1.94 (inactive) |
| CO[C@@H]1C=CCC(=O)N2CCC[C@H]2C(=O)OC[C@@H](C)C(=O)OC[C@H]1C | 0.229 (inactive) | 0.826 | 0.432 | 0.772 (inactive) |
| CC(CCN1CCCCc2nc(C)c(C)cc21)=NOC[C@@H](O)COCc1ccco1 | 2.22 (inactive) | 0.863 | -0.246 | -4.37 (inactive) |
| CCOC(=O)[C@H](Cc1ccccc1)NC(=O)CCC1CC(OC(=O)NCc2ccc3c(c2)OCO3)CC2(CCCC(COC(=O)NCCc3ccccc3OC)O2)O1 (stereo partly specified) | 0.581 (inactive) | 0.798 | -1.78 | -4 (inactive) |
| CCOC(=O)[C@H](Cc1ccccc1)NC(=O)OC1CC(CCC2CC(CC)=NO2)OC2(CCCC(COC(=O)NCCC(C)C)O2)C1 (stereo partly specified) | 0.654 (inactive) | 0.527 | -1.04 | -5.07 (inactive) |
| CO[C@H]1COC(=O)[C@@H](C)COC(=O)[C@H](C)NC(=O)CC=C[C@H]1C | -0.166 (inactive) | 0.564 | -0.455 | -0.236 (inactive) |
| CC(C)=CCCC(C)=CCON=C1C[C@@H](O)[C@@H](O)[C@@H]2[C@@H]3C(=O)N(Cc4ccccc4)C(=O)[C@@H]3CC[C@@H]12 | 0.146 (inactive) | 0.703 | 0.83 | -0.241 (inactive) |
